In PubChem BioAssay AID493170 (National Center for Advancing Translational Sciences (NCATS), 2011):
Results filed as inconclusive are left out. Calls of active or inactive are those of the source. Calls follow the shape of the dose curve; as a rule, active = well fitted inhibition curve with a large enough effect; inconclusive = small, poorly fitted or top-dose-only effect, or effect the other way; inactive = flat fitted curve, though single readings scatter.
% is scaled to controls: 0 for no effect and ±100 for the full control effect; potency is read from the fitted curve at half-maximal effect.
Also: nearly all actives have a fitted effect of over 50% in size.

These molecules were tested against Ubiquitin carboxyl-terminal hydrolase 2 (Homo sapiens) (UniProt O75604) (assay: Ub-rhodamine 110 based assay for inhibitors Ubiquitin-specific Protease USP2a). Conditions: USP2a Ub-rhodamine110 cleavage, fluorescence; series mostly up to 38.3 µM; activity change, negative = inhibition: at the top concentration.
Ubiquitin carboxyl-terminal hydrolase 2 (Homo sapiens), sequence (O75604 whole entry, looked up): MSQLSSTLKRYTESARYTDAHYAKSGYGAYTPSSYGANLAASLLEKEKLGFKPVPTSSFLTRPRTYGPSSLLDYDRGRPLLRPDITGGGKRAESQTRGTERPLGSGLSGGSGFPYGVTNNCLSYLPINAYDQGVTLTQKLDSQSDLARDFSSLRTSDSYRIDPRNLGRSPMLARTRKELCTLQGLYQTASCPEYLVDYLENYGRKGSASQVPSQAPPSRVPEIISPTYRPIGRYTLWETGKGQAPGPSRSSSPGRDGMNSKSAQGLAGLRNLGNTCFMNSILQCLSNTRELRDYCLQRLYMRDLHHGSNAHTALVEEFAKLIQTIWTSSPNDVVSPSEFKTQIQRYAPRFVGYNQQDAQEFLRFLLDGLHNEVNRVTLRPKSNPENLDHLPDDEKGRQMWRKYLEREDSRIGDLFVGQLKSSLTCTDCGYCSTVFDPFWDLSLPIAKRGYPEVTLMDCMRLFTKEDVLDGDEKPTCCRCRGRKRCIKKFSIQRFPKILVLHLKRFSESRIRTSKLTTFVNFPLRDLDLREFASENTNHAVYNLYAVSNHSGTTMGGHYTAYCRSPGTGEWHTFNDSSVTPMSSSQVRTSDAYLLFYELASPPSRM
Procedure, shortened: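 5 nM USP2a preincubated with compounds for 30 min at RT in 20 mM Tris-HCl pH 8.0, 2 mM CaCl2, 2 mM beta-mercaptoethanol, 0.05% CHAPS. Cleavage of 150 nM Ub-rhodamine 110 read kinetically (Ex 485/Em 531) for 7 min.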
`COc1ccc(OC)c(Nc2ccc(Nc3cc(OC)ccc3OC)nn2)c1` was tested, and the “activity change, negative = inhibition” value was -14.2% (inactive). `O=C1NC[C@@H](c2ccccc2)OC(=O)[C@@H](Cc2ccc(F)cc2)CC/C=C/C[C@@H]1CC(=O)N(CCO)Cc1ccccc1` was tested, and the “activity change, negative = inhibition” value was -19.6% (inactive). In the case of `O=C1c2ccccc2C(=O)N1CCCCn1c(=O)oc2ccccc21`, the “activity change, negative = inhibition” value is reported as -7.54% (inactive). `N#CCC(=O)Nc1ccc(C(=O)OCC(=O)NCc2ccc3c(c2)OCO3)cc1` was tested, and the Potency was 10 µM (active). `O=C(Nc1ncccc1Cl)c1cccc(F)c1` was tested, and the “activity change, negative = inhibition” value was 3.44% (inactive). `Cc1ccc(Nc2nc(N)nc(CN3CCN(C(=O)c4ccco4)CC3)n2)cc1Cl` was tested, and the “activity change, negative = inhibition” value was -14.7% (inactive). With `CSc1cccc(NC(=O)c2ccccc2N(C)S(C)(=O)=O)c1` the “activity change, negative = inhibition” value was 1.08% (inactive). In the case of `CC(C)CC(c1nnnn1CC1CCCO1)N1CCN(c2nc3ccccc3s2)CC1` (centres undefined), the “activity change, negative = inhibition” value is reported as -9.59% (inactive). In the case of `O=C(COc1ccccc1)NCCSc1ccccc1`, the “activity change, negative = inhibition” value is reported as 4.88% (inactive). `Cn1c(=O)c2c(nc(CN3CCN(C(=O)c4ccco4)CC3)n2CCCc2ccccc2)n(C)c1=O` was tested, and the “activity change, negative = inhibition” value was -13.3% (inactive). `C=C(CCC(=O)c1ccccc1)C(=O)c1ccccc1` was tested, and the “activity change, negative = inhibition” value was -13.8% (inactive). In the case of `O=C(NCCOC(=O)c1ccccc1C(=O)OCCNC(=O)c1cccnc1)c1cccnc1`, the “activity change, negative = inhibition” value is reported as -1.61% (inactive). For `O=S(=O)(NC1CCSc2ccccc21)c1ccccc1` (centres undefined), the “activity change, negative = inhibition” value was -10.3% (inactive). With `COc1ccc(NC(=O)CN(Cc2ccccc2)S(C)(=O)=O)cc1` the “activity change, negative = inhibition” value was -5.7% (inactive). In the case of `Cc1cc(NC(=O)COC(=O)CCCOc2ccc(Cl)cc2C)no1`, the “activity change, negative = inhibition” value is reported as -2.52% (inactive). `NS(=O)(=O)c1ccc(NC(=O)/C=C/c2cn(-c3ccccc3)nc2-c2cccc(Cl)c2)cc1` was tested, and the Potency was 8.91 µM (active). `O=C(Cc1cccs1)Nc1ccc(S(=O)(=O)N2CCCCC2)cc1` was tested, and the Potency was 7.94 µM (active). In the case of `CCO[C@H]1OC(C(=O)N2CCCCCCC2)=C[C@@H](c2ccc(C(F)(F)F)cc2)[C@@H]1CCCO`, the “activity change, negative = inhibition” value is reported as -6.95% (inactive). `C=CCSC1=N/C(=C\C=C\c2ccco2)C(=O)S1` was tested, and the Potency was 10 µM (active). In the case of `CCc1cc2c(=O)c(-c3nc4ccccc4n3C)coc2c(CN2CCCCC2C)c1O` (centres undefined), the “activity change, negative = inhibition” value is reported as -20.5% (inactive). `O=C(Oc1ccccc1C(=O)Nc1ccccc1)c1ccccc1Br` was tested, and the “activity change, negative = inhibition” value was -7.34% (inactive). In the case of `O=C(c1ccccc1)N1CCN(C2C3CC4CC(C3)CC2C4)CC1` (centres undefined), the “activity change, negative = inhibition” value is reported as -3.77% (inactive). `CCCCCc1ccc(OCCOCCn2c[n+](C)c3ccccc32)c(CCCCC)c1` was tested, and the “activity change, negative = inhibition” value was -4.31% (inactive). For `Cc1noc(C)c1NC(=O)Nc1ccc2c(c1)C(=O)N([C@H](C)CO)C[C@H](C)[C@@H](CN(C)S(=O)(=O)c1ccccc1)O2`, the “activity change, negative = inhibition” value was -2.56% (inactive). `O=C(/C=N/O)NCc1cccnc1` was tested, and the “activity change, negative = inhibition” value was -8.44% (inactive). For `Cc1ccc(S(=O)(=O)Nc2ccccc2C(=O)Nc2nc(-c3ccc(F)cc3)cs2)cc1`, the Potency was 7.08 µM (active). `O=C(CNC(=O)c1ccco1)Nc1ccc(S(=O)(=O)N2CCCC2)cc1` was tested, and the “activity change, negative = inhibition” value was -14.1% (inactive). In the case of `CC1CCCCN1CCNC(=O)CC1Oc2ccccc2NC1=O` (centres undefined), the “activity change, negative = inhibition” value is reported as -15.9% (inactive). In the case of `CCC/C(O)=C1\C(=O)CC(C)(C)CC1=Nc1ccc(OC)cc1OC`, the “activity change, negative = inhibition” value is reported as -10.9% (inactive). For `CCOC(=O)c1[nH]c2ccc(OC)cc2c1NC(=O)CCN1CCCC(C)C1` (centres undefined), the “activity change, negative = inhibition” value was -9.84% (inactive). `Cc1cc(C(C)(C)CC(C)(C)C)ccc1OCCOCC[N+](C)(C)Cc1ccccc1` was tested, and the “activity change, negative = inhibition” value was -5.87% (inactive). In the case of `Cc1noc(NS(=O)(=O)c2ccc(N/C=C\C(=O)c3cccc4ccccc34)cc2)c1C`, the Potency is reported as 10 µM (active). `Cc1ccccc1OCc1nc2ccccc2c(=O)n1N` was tested, and the “activity change, negative = inhibition” value was -11.7% (inactive). With `O=C(CN1CCOCC1)Nc1ccc(C2CCCCC2)cc1` the “activity change, negative = inhibition” value was 14.6% (inactive). With `O=C(c1ccco1)N1CCN(C(c2cccs2)c2sc3ncnn3c2O)CC1` (centres undefined) the “activity change, negative = inhibition” value was -4.24% (inactive). With `COC(=O)c1ccc(NC(=O)CSC2=Nc3ccccc3C3CC=NN23)cc1` (centres undefined) the “activity change, negative = inhibition” value was -25% (inactive). `Cc1ccc(S(=O)(=O)N2[C@@H](c3ccc(C(C)(C)C)cc3)C(C(=O)O)=CC[C@H]2c2ccc(C(C)C)cc2)cc1` was tested, and the Potency was 3.98 µM (active). For `CCN(CC)CCNc1nc(-c2ccccc2)c2c(c1C#N)CC(C)(C)OC2`, the “activity change, negative = inhibition” value was -1.63% (inactive). In the case of `COC(=O)[C@@]12CCCCN1[C@H](c1ccc(-c3ccc(Cl)c(Cl)c3)cc1)[C@H]1C(=O)N(C)C(=O)[C@H]12`, the “activity change, negative = inhibition” value is reported as 1.84% (inactive).
